Screening results deposited in PubChem BioAssay by several laboratories.
A selection: hits, their analogues and other compounds. The true share with any hit is near 3.1%.
BoNT-F LC inh – BoNT F light chain protease inhibition | inhibition, % at 10 µM | Multiplex microsphere protease cleavage assay, flow cytometry | 360,000 compounds, 0.22% hits; in the data active = inhibition above about 35%, passing the limit was not always enough; inconclusive = no clear call, values can overlap the other calls; note: plate controls were buffer without enzyme for full effect and enzyme alone for no effect
Anthrax LF inh2 – anthrax lethal factor protease inhibition; P15917; 360,000 compounds, 0.12% hits; inhibition, % at 10 µM; multiplex microsphere protease cleavage assay, LF; note: plate controls were buffer without enzyme for full effect and enzyme alone for no effect
Bead autofluor – flagged as autofluorescent in microsphere protease counterscreen; compound autofluorescence counterscreen, microsphere flow cytometry; hits give high values; fluorescence intensity (test concentration not listed); 360,000 compounds, 3.1% hits; in the data active = fluorescence intensity above about 16000; inconclusive = no clear call, values can overlap the other calls
BoNT-A LC inh2 – blocks Botulinum neurotoxin A light chain protease; multiplex microsphere protease substrate cleavage, flow cytometry; inhibition, % at 10 µM; 360,000 compounds, 0.17% hits; AID 588499; note: plate controls were buffer without enzyme for full effect and enzyme alone for no effect
SSB-PriA inh – inhibitors of Klebsiella pneumoniae PriA binding to SSB C-terminal tail; 430,000 compounds, 0.6% hits; AlphaScreen SSBct-PriA binding, biotinylated peptide; inhibition, % at 33 µM; in the data active = inhibition mostly above about 37%, no sharp cut-off; inactive = mostly below about 20%;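 note: plate controls were negative control peptide for no effect and reference peptide for full effect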
Numbers without * were called inactive; ? = inconclusive; / = no result shown; ! = not active in a repeat. Cut-off read from the data, not from the text of the source, unless noted: active = inhibition above about 30%; inconclusive = no clear call, values can overlap the other calls; inactive = below that.

SMILES	BoNT-F LC inh	Anthrax LF inh2	Bead autofluor	BoNT-A LC inh2	SSB-PriA inh
CC1CN(S(=O)(=O)c2ccc(C(=O)Nc3sc4c(c3C#N)CC(C)(C)NC4(C)C)cc2)CC(C)O1 (stereo unspecified)	/	/	/	/	0.0
Cc1nc(NC(=O)c2ccc(N3CCCCC3)nn2)sc1C(=O)N(C)C	/	/	/	/	48.0*
COC(=O)c1ccccc1NC(=O)C1CCCN(S(=O)(=O)c2ccc(F)cc2)C1 (stereo unspecified)	2.5	0.7	4741	-0.9	-14.6
CC(NS(=O)(=O)c1cccc(Cl)c1)C(=O)Nc1ccccc1F (stereo unspecified)	/	/	/	/	-5.0
COc1cc(C(=O)N(Cc2ccccn2)CC2CCCO2)cc(OC)c1OC (stereo unspecified)	5.1	1.1	21493*	2.7	-10.1
C/C=C(\C)CN1CCN(c2ccccc2F)CC1	-3.7	-2.4	23234*	0.3	-10.2
CCOC(=O)c1cnn(CCOC(=O)c2cccs2)c1NC(=O)c1cccs1	2.6	0.4	22411*	1.4	5.6
Cc1ccccc1-n1c(O)c(C=NN2CCCCC2c2cccnc2)c(=O)[nH]c1=O (stereo unspecified)	/	/	/	/	-5.1
Cc1cc(C(=O)Nc2nnc(-c3cc(C)nn3C)o2)on1	/	/	/	/	49.0*
C=CCSc1nnc(Cc2nnc(SCC=C)n2-c2ccccc2)n1-c1ccccc1	/	/	/	/	-18.0
O=C(NC[C@@](O)(c1cccs1)C1CC1)NC1CCCCC1	/	/	/	/	-6.0
O=C1Cc2cc(NC(=O)c3ccccc3F)ccc2N1	/	/	/	/	-6.0
COc1cc(OC)c2c(C)cc(=O)oc2c1C(CCN1CCOCC1)c1ccc(N(C)C)cc1 (stereo unspecified)	-5.2	1.2	3822	-0.5	45.2*
Cc1ccc(S(=O)(=O)Nc2cc(=O)[nH]c(SCC(=O)Nc3cccc(C(F)(F)F)c3)n2)cc1	-53.7	2.7	3088	-8.6	-1.7
COc1ccc(NC(=O)CN(C)S(=O)(=O)c2ccc3c(c2)CCC(=O)N3)c(OC)c1	0.6	-7.1	5401	-0.1	-11.5
O=C(CNC(=O)c1ccco1)Nc1ccc(S(=O)(=O)N2CCCC2)cc1	-8.7	0.7	21490*	-5.9	-7.3
Cc1cc(C)cc(OCC(=O)N2CCCCCC2)c1	4.9	-6.5	22007*	?	-10.7
CCOC(=O)C(=O)N1CCC2(CC1)CC(=O)c1ccccc1O2	/	/	/	/	-11.0
Cc1cc(Br)cc(C)c1NC(=O)CSc1cccc2cccnc12	/	/	/	/	58.6*
O=C(CSc1ncccc1-c1nc2ccccc2[nH]1)N1CCN(c2ccccc2F)CC1	4.2	-4.3	17934*	5.3	-3.7
COCCN1CCC(CNC(=O)C(=O)Nc2ccccc2OC)CC1	/	/	/	/	-1.0
Cc1cc(N(CCO)CCO)ccc1N=Nc1cc(F)ccc1F	-7.8	-10.3	3140	-1.1	75.3*
O=C(NCCn1ccnc1-c1ncccn1)c1ccccc1C(F)(F)F	/	/	/	/	-2.0
COc1ccc(OCC(=O)Nc2ccc3oc(-c4ccncc4)nc3c2)cc1	-2.9	-1.0	2660	0.4	-7.6
CCCc1cc(=O)n(CC(=O)NCc2ccc(F)cc2)cn1	/	/	/	/	-4.0
SMILES	BoNT-F LC inh	Anthrax LF inh2	Bead autofluor	BoNT-A LC inh2	SSB-PriA inh
COc1cc(CNCCCN2CCOCC2)cc(Br)c1OCc1ccc(Cl)cc1	-9.0	-2.3	4487	0.0	-4.4
O=S(=O)(NCC#CCN1CCCC1)c1ccccc1F	/	/	/	/	-4.0
CCN(c1ccccc1)S(=O)(=O)c1ccc(C(=O)Nc2nc3c(s2)CCC3)cc1	/	/	/	/	-28.0
COc1cc(C=O)ccc1OCCSc1ccc(C)cc1	2.2	-5.4	18295*	3.2	-72.3
COc1ccccc1-c1nc(C#N)c(N2CC(C)CC(C)C2)o1 (stereo unspecified)	-3.0	-4.6	4649	-1.0	-1.5
CSC(=S)N/N=C(/c1ccccc1)c1ccccn1	/	/	/	/	108.0*
CSc1ccc(C2NC(=O)NC3=C2C(=O)N(Cc2ccc(F)cc2)C3)cc1 (stereo unspecified)	/	/	/	/	-4.0
CC(C)c1cc(=O)n(CC(=O)N[C@@H](C)c2ccccc2)cn1	/	/	/	/	-5.0
CCOc1ccc(N2C(=O)c3cccnc3C2=O)cc1	2.6	-2.6	19193*	2.8	-4.3
Cc1ccsc1/C=c1\sc2ncnn2c1=O	-1.6	-0.9	20527*	-1.8	/
COc1cccc(CNC(=O)CCn2c(=O)oc3ccccc32)c1	-4.3	-2.8	25239*	-3.2	-4.2
O=C(c1ccncc1)N(Cc1ccco1)Cc1cc2ccccc2[nH]c1=O	1.8	0.2	22113*	1.8	-8.1
CN(Cc1ccccc1)C(=O)CCNS(=O)(=O)c1ccc2c(c1)oc(=O)n2C	-2.9	-0.8	20317*	-0.8	-9.0
COC(=O)CCSCc1nc2ccccc2c(=O)[nH]1	/	/	/	/	1.0
O=C(CSc1cccc(C(F)(F)F)c1)NC(=O)c1ccccc1	-2.8	-0.3	1890	0.2	-14.1
COc1ccc(Br)cc1CNCCSc1nnnn1C	-7.5	-0.9	22723*	0.4	-12.1
COc1ccc(NC(=O)C2CCN(C(=O)c3ccccc3)CC2)c(OC)c1	-11.7	-5.3	8888	0.3	-5.1
CCCCNC(=O)NNC(=O)c1ccco1	14.5	1.4	8417	2.1	-13.7
O=C(Cc1csc(NS(=O)(=O)c2ccc(Cl)cc2)n1)NCc1ccc2c(c1)OCO2	/	/	/	/	-17.0
COc1ccc(OCCCC(=O)Nc2cc(C)c(Cl)cc2OC)cc1	/	/	/	/	-24.0
CCc1nnc(NC(=O)Cn2nc(-c3ccccc3OC)ccc2=O)s1	1.3	-3.3	22524*	?	-2.1
Cc1cccc(NC(=O)/C(C#N)=C\c2cccnc2)c1	-1.6	-0.5	17179*	-1.8	-4.7
O=C1CSC(c2cn(-c3ccccc3)nc2-c2cc3ccccc3oc2=O)N1Cc1ccco1 (stereo unspecified)	-5.4	-1.4	23471*	?	-8.4
Cc1ccc2[nH]c3c(c2c1)CN(C(=O)CN1CC(C)OC(C)C1)CC3 (stereo unspecified)	?	-1.2	17955*	-22.7	5.8
Cn1cccc1C(CNS(=O)(=O)Cc1ccc(F)cc1)N1CCc2ccccc2C1 (stereo unspecified)	/	/	/	/	8.0
SMILES	BoNT-F LC inh	Anthrax LF inh2	Bead autofluor	BoNT-A LC inh2	SSB-PriA inh
COC(=O)c1cc(OC)c(OC)cc1NC(=O)C1CCC(=O)N1S(=O)(=O)c1ccc(C)cc1 (stereo unspecified)	-1.8	-0.4	9381	0.1	-15.2
O=C(N/C(=C/C=C/c1ccccc1)C(=O)N1CCCCC1)c1ccc([N+](=O)[O-])cc1	-7.3	-3.8	4206	-0.3	39.1*
COc1ccc(CNS(=O)(=O)c2ccc3oc(C(=O)O)c(C)c3c2)cc1	-1.7	-2.5	7977	-0.1	-10.5
CC(=O)Nc1cccc(NS(=O)(=O)c2ccc3c(c2)OCCCO3)c1	/	/	/	/	-2.0
CCNC(=O)CC1C(=O)N(c2ccc(F)cc2)C(=O)N1CCc1ccc(OC)cc1 (stereo unspecified)	-0.6	-1.2	20994*	-0.8	-16.6
COc1ccc(C2(C)NN=C3Sc4ccccc4N32)cc1 (stereo unspecified)	/	/	/	/	41.0*
CC(NC(=O)Cc1cccs1)c1ccncc1 (stereo unspecified)	-7.7	-9.4	24187*	-4.5	-12.1
c1ccc(-c2cc(-c3ccc4c(c3)OCCO4)c(-c3ccccc3)nn2)cc1	/	/	/	/	5.0
O=[N+]([O-])c1ccccc1S(=O)(=O)N1CCc2ccccc21	/	/	/	/	39.0*
